Drawing on PubChem BioAssay (NCATS), this text covers Potency, viability (% of control) and viability, % of control for 30 compounds.

Each structure is given as a SMILES string. Inconclusive results are not listed. Unmarked numbers belong to inactive results. Activity calls are given as the source filed them. Calls follow the shape of the dose curve; as a rule, active = well fitted cell-killing curve with a large enough effect; inconclusive = small, poorly fitted or top-dose-only effect, or effect the other way; inactive = no such curve, though single readings can be large or run the other way.

Test [1] in a line: Viability qHTS for spleen associated tyrosine kinase inhibitor (SYKi) naive MV4-11 cells (AID 1963823). Also: nearly all actives have a fitted effect of over 40% in size. In a few lines: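 SYKi-naive MV4-11 AML cells, 500 per well, were exposed to library compounds for 72 hr at 37 C, 5% CO2. Viability was then read by CellTiter-Glo luminescence after 10 min at room temperature.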
Test [2] can be described thus: Viability qHTS for spleen associated tyrosine kinase inhibitor (SYKi) drug resistant MV4-11 cells (AID 1963824). Also: nearly all actives have a fitted effect of over 35% in size. The gist of the method: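 SYK-inhibitor-resistant MV4-11 AML cells were seeded at 500 per well onto compound and cultured 72 hours (37 °C, 5% CO2). CellTiter-Glo was then added, and after 10 min at room temperature, luminescence gave viability.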
Potency is read from the fitted curve at half-maximal effect.

As to `CCCCCCOc1cc2c(cc1N(C)c1ncc(C(=O)O)cn1)C(C)(C)CCC2(C)C`, the results for the Potency in test [1] and in test [2] were 23.1 µM (active) and 6.51 µM (active), respectively.

`C[C@@H]1C[C@@H]2O[C@H]2/C=C\C=C\C(=O)Cc2c(Cl)c(O)cc(O)c2C(=O)O1`: the Potency in test [1] was 0.0404 µM (active); in test [2] it was 0.064 µM (active).

For `O=C1C(Cc2ccc(O)cc2)N2C(=O)CCN(C(=O)NCc3ccccc3)C2CN1Cc1cccc2ccccc12` (stereo not given), the Potency in test [1] is 1.46 µM (active); in test [2], 1.84 µM (active).

As for `O=C(Nc1ccc(Oc2ccc(Cl)cc2)c(Cl)c1)c1cc(I)cc(I)c1O`, the Potency entry in test [1] and in test [2] was “inactive” each time.

Take `C=C(CO)C12OC1C1(C)C(=CC2=O)C(O)C(O)CC1C` (stereo not given): the Potency result in test [1] and in test [2] was “inactive” throughout.

Turning to `CCOC(CN1C(=O)[C@](CC(=O)Nc2ccc(C)cc2)(NC(=O)Nc2ccc(C)cc2)c2ccccc21)OCC`, the Potency is 18.6 µM (active) in test [1] and 14.8 µM (active) in test [2].

With `CC(=O)NCCc1c[nH]c2ccc(O)cc12`, the Potency entry in test [1] and in test [2] was “inactive” each time.

As to `C=C1CC[C@@H]2[C@](C)(CO)[C@H](O)CC[C@@]2(C)[C@@H]1C/C=C1/C(=O)OC[C@H]1O`, the Potency in test [1] was 2.63 µM (active); in test [2], 2.95 µM (active).

In the case of `CC1C2=CC(=O)OC2(O)CC2C1CCC1C(C)(C)CCC(O)C21C` (stereo not given), the results for the Potency in test [1] and in test [2] were 12.8 µM (active) and 4.53 µM (active), respectively.

For `C[C@@H]1O[C@@H](O[C@H]2[C@H](O[C@H]3[C@H](O[C@H]4CC[C@@]5(C)C(CC[C@]6(C)C5CC=C5[C@@H]7CC(C)(C)C[C@@H](O)[C@]7(C)CC[C@]56C)[C@@]4(C)CO)O[C@H](C(=O)O)[C@@H](O)[C@@H]3O)OC[C@H](O)[C@@H]2O)[C@H](O)[C@H](O)[C@H]1O` (stereo not given in full), the viability (% of control) in test [1] was 76.2% [at 9.25 µM]. Further, in test [2], the viability, % of control is 84.4% [at 9.25 µM].

Turning to `CC(=O)OC[C@]12[C@H](OC(C)=O)C(=O)[C@@H]3[C@@H](OC(C)=O)[C@@]14O[C@@]3(C)COC(=O)c1cccnc1[C@@H](C)[C@H](C)C(=O)O[C@@H]([C@H](O)[C@@H]2OC(C)=O)[C@]4(C)O`, the Potency result in test [1] and in test [2] was “inactive” throughout.

For `COc1cc(CCc2cc(NC(=O)c3ccc(N4CC(C)NC(C)C4)cc3)n[nH]2)cc(OC)c1` (stereo not given), the values for the Potency in test [1] and in test [2] were 0.82 µM (active) and 1.03 µM (active), respectively.

As to `C=C1C(=O)OC2/C=C(\CO)CC/C=C(\C=O)C(O)C(OC(=O)C(C)CC)C12` (stereo not given), the Potency in test [1] is 2.02 µM (active); in test [2], 2.86 µM (active).

Take `COc1cc(C(=O)OC[C@@]2(O)CO[C@@H](O[C@H]3[C@H](Oc4ccc(C(=O)O)cc4OC)O[C@H](CO)[C@@H](O)[C@@H]3O)[C@@H]2O)ccc1O`: the Potency result in test [1] and in test [2] was “inactive” in each case.

Take `CC1(O)CCC2C(C(=O)O)=COC(OC3OC(CO)C(O)C(O)C3OC(=O)/C=C/c3ccc(O)cc3)C21` (stereo not given): the Potency entry in test [1] and in test [2] was “inactive” throughout.

For the compound `CC1=C(CC/C(C)=C/C(=O)O)[C@@]2(C)CCCC(C)(C)C2CC1=O` (stereo not given in full), the Potency result in test [1] and in test [2] was “inactive” each time.

`CC#CC(=O)N1CC[C@@H](n2c(=O)n(-c3ccc(Oc4ccccc4)cc3)c3c(N)ncnc32)C1`: the Potency is 7.42 µM (active) in test [1] and 8.33 µM (active) in test [2].

Regarding `C[C@@H]1C(=O)O[C@H]2[C@H](O)C34[C@H]5C[C@@H](C(C)(C)C)C36[C@@H](OC(=O)[C@@H]6O)O[C@@]4(C(=O)O5)[C@@]12O` (stereo not given in full), the Potency result in test [1] and in test [2] was “inactive” throughout.

For `COc1ccc(CNC(=O)c2cc(-c3cncc(C)c3)ncc2-c2nccs2)nc1OC`, the Potency entry in test [1] and in test [2] was “inactive” throughout.

For the compound `CC1(C)CCCC2(C)C(CO)C3CCC2C31` (stereo not given), the Potency result in test [1] and in test [2] was “inactive” throughout.

Regarding `O=C(OCc1ccccc1O[C@@H]1O[C@H](CO)[C@@H](O)[C@H](O)[C@H]1O)C1(O)C=CCCC1O` (stereo not given in full), the Potency entry in test [1] and in test [2] was “inactive” in each case.

For `CN1CCN(S(=O)(=O)c2ccc(-c3cnc(N)c(C(=O)Nc4cccnc4)n3)cc2)CC1`, the results for the Potency in test [1] and in test [2] were 0.893 µM (active) and 0.796 µM (active), respectively.

On to `CC(=O)OC1C(O)C(C)(O)C(/C=C/C(=O)O)C2(C)CCCC(C)(C)C12` (stereo not given), for which the Potency entry in test [1] and in test [2] was “inactive” in each case.

Regarding `CC1CCC2C(C(=O)O)=CC3(O)CC(C)(C)CC123` (stereo not given), the Potency result in test [1] and in test [2] was “inactive” in each case.

Consider `NCCOCCOCCNC(=O)Cc1ccc(Nc2nc(NCc3ccc(F)cc3)nc(NCC3CCCCC3)n2)cc1`, for which the Potency in test [1] is 2.31 µM (active); in test [2], 4.61 µM (active).

Regarding `C[C@@]1(O)[C@H](O)[C@@H](CO)O[C@H]1n1cnc2c(=O)[nH]c(N)nc21`, the Potency result in test [1] and in test [2] was “inactive” each time.

With `C=C1CCC2C(C(C)(C)O)CCC2(C)CC(O)C(=C)CCC1O` (stereo not given), the Potency in test [1] was 9.04 µM (active); in test [2], 11.4 µM (active).

In the case of `CC(=O)O[C@@H]1CC[C@@]2(C)[C@H](CC[C@@H]3[C@@H]2C[C@H](OC(C)=O)[C@]2(C)[C@@H](C(C)=O)CC[C@@H]32)C1`, the Potency in test [1] and in test [2] was 8.2 µM (active) throughout.

For `COc1cc(-c2ccc(O)cc2)c(OC)c(O)c1C1=CC(=O)OC1CC(=O)O` (stereo not given), the Potency result in test [1] and in test [2] was “inactive” throughout.

With `Oc1ccc(CNc2ccccc2F)c2cccnc12`, the Potency in test [1] was 2.91 µM (active); in test [2] it was 4.61 µM (active).
